This is part of a sample that, as a whole, favours compounds with a hit. Of some 79,000 tested, about 15% had one in any assay. Values without a mark were called inactive. The source made the active and inactive calls. Rule as the data show it: active = growth inhibition above about 70%; inactive = the rest. Where a SMILES comes first, the peptide text is derived from it. The star is where a group is joined. Cbz = O=C(OCc1ccccc1)*; Bn = c1ccc(C*)cc1
Assay: NCI Yeast Anticancer Drug Screen. Data for the rad50 strain (AID 155);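 also: 0% = growth of vehicle-only cultures of the same strain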
Conditions: S. cerevisiae rad50 strain growth inhibition; at 50.0 µM; stronger effect = higher value
How it was run: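 Relative growth inhibition (compound vs vehicle) was measured in yeast with a defined repair-gene alteration.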

Row | SMILES | growth inhibition
1 | CC(=O)OC/C=C(\C)CC(/C=C(C)/C=C/C1=C(C)CCCC1(C)C)S(=O)(=O)c1ccccc1 (stereo not given) | 35.5%
2 | O=c1nc(/C=C/c2ccccc2Cl)cc2n1CCN2CCO | -17.4%
3 | CCC(=O)Oc1cccc2ccccc12 | -14.4%
4 | Cc1ccc(C)c(NC(=O)Oc2ccc(Br)cc2Br)c1 | 11.4%
5 | CC1CCCC2C(=O)OC(=O)C12 (stereo not given) | -5.3%
6 | CNNCCCC(=O)NC(C)C | -5.7%
7 | CSc1ccccc1N1C(=O)CSC1=S | -7.8%
8 | CC(C)([NH-])C[NH-].[Cl][Pt+2][Cl] | -17.1%
9 | O=[N+]([O-])c1ccc(S(=O)(=O)/N=C/c2ccccc2)cc1 | 2.2%
10 | O=C(O)CNCc1ccccc1 | 2.85%
11 | CCOC(=O)C(Cc1cn(C(C)=O)c2ccccc12)P(=O)(OCC)OCC (stereo not given) | -12.7%
12 | O=C1CCC2=NCc3c(ccc4ccccc34)N12 | 4.7%
13 | CC(C)C(NC(=O)C(CSCc1ccccc1)NC(=O)OCc1ccccc1)C(N)=O (stereo not given) (Cbz-Cys(Bn)-Val-NH2; configuration not given here) | 8.8%
14 | C#CCC1CCCC/C1=N\Nc1ccc([N+](=O)[O-])cc1[N+](=O)[O-] (stereo not given) | 2.25%
15 | COc1cc(O)c2c(c1)C(=O)C1=C(C2=O)C(O)C[C@@](C)(O)C1 (stereo not given in full) | 89.2% (active)
16 | CSc1ccc(NC(=O)Nc2ccccc2F)cc1 | -7.65%
17 | CN(C)CC1CCC/C(=C\c2ccccc2)C1=O (stereo not given) | 37.1%
18 | O=C1CSC(c2cccc(O)c2)N1c1nncs1 (stereo not given) | 6.75%
19 | CC(C)C(C)(C)C(N)=O | -4.5%
20 | NC(N)=NOCC(=O)O | -7.2%

Row | SMILES | growth inhibition
21 | OCC(O)COc1cccc2cccnc12 (stereo not given) | 4.75%
22 | O=C(O)c1ccccc1NC(=O)C1CCCCC1 | 10.1%
23 | CSC1=C(C#N)C(=O)N(c2ccc(C)cc2)C(=O)C1C#N (stereo not given) | 26.1%
24 | CNC1C(O)C(OC2C(N)CC(N)C(OC3OC(CN)C(O)C(O)C3O)C2O)OCC1(C)O (stereo not given) | 27.1%
25 | CCC1c2c(cc(=O)[nH]c2O)C(=O)N1Cc1ccccc1 (stereo not given) | 12.3%
26 | CCCCNS(=O)(=O)c1n[nH]c(=O)[nH]c1=O | -27.1%
27 | CC(C)CCNCCC(C)C | 35.7%
28 | N#C/C(=C\c1ccccc1)c1cccc(Br)c1 | 3.9%
29 | COc1ccc(S(=O)Cc2cc(OC)c(OC)c(OC)c2)cc1 (stereo not given) | -7.9%
30 | C/C(CC(=O)Nc1ccc(Cl)c(Cl)c1)=N/NC(=O)C[N+](C)(C)C | -9.25%
31 | O=C(O)c1cc(Cl)ccc1-c1ccc(Cl)cc1C(=O)Nc1ccc2c(c1)Cc1ccccc1-2 | 91.3% (active)
32 | Cc1ccc(S(=O)(=O)C/C(=N\Nc2ccc([N+](=O)[O-])cc2[N+](=O)[O-])c2ccccc2)cc1 | 38.4%
33 | CC(=O)OC[C@@H](COC(=O)/C=C/c1ccc(O)cc1)OC1OC(CO)C(O)C(O)C1O (stereo not given in full) | -1.45%
34 | COc1ccc(C(=O)c2ccc(OC)cc2)cc1 | -15.1%
35 | CCN(CC)CCN1C(=O)C2C3C=CC(C3)C2C1=O (stereo not given) | -15.1%
36 | C/C=C(/C)C(C#N)(CCC)C(=O)OCC (stereo not given) | 5.9%
37 | CCN(CC)C(=O)c1cccc(C(=O)N(CC)CC)n1 | 11.1%
38 | CCN(CC)Cc1cc(NC(C)=O)ccc1O | -5.1%
39 | NC(N)=N/N=C(\c1ccc(Cl)cc1)C1CC1 | 2.7%
40 | CC(=O)N(C(C)=O)c1cc2c3c(c1)CCCN3CCC2 | 2.2%

Assay: NCI Yeast Anticancer Drug Screen. Data for the mec2-1 strain (AID 157)
Conditions: S. cerevisiae mec2-1 strain, at 50.0 µM, stronger effect = higher value
How it was run: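 Vehicle-treated cultures served as reference for growth inhibition of compound-exposed mec2-1 yeast.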

Row | SMILES | growth inhibition
41 | CC(=O)OC/C=C(\C)CC(/C=C(C)/C=C/C1=C(C)CCCC1(C)C)S(=O)(=O)c1ccccc1 (stereo not given) | 9.4%
42 | O=c1nc(/C=C/c2ccccc2Cl)cc2n1CCN2CCO | -10.7%
43 | CCC(=O)Oc1cccc2ccccc12 | -26.9%
44 | Cc1ccc(C)c(NC(=O)Oc2ccc(Br)cc2Br)c1 | 5.9%
45 | CC1CCCC2C(=O)OC(=O)C12 (stereo not given) | -9.6%
46 | CNNCCCC(=O)NC(C)C | 6.65%
47 | CSc1ccccc1N1C(=O)CSC1=S | 4.4%
48 | CC(C)([NH-])C[NH-].[Cl][Pt+2][Cl] | -18.8%
49 | O=[N+]([O-])c1ccc(S(=O)(=O)/N=C/c2ccccc2)cc1 | 9.25%
50 | O=C(O)CNCc1ccccc1 | 22.5%
51 | CCOC(=O)C(Cc1cn(C(C)=O)c2ccccc12)P(=O)(OCC)OCC (stereo not given) | -21.6%
52 | O=C1CCC2=NCc3c(ccc4ccccc34)N12 | -0.85%
53 | CC(C)C(NC(=O)C(CSCc1ccccc1)NC(=O)OCc1ccccc1)C(N)=O (stereo not given) (Cbz-Cys(Bn)-Val-NH2; configuration not given here) | 16.1%
54 | C#CCC1CCCC/C1=N\Nc1ccc([N+](=O)[O-])cc1[N+](=O)[O-] (stereo not given) | 3.2%
55 | COc1cc(O)c2c(c1)C(=O)C1=C(C2=O)C(O)C[C@@](C)(O)C1 (stereo not given in full) | 90.2% (active)
56 | CSc1ccc(NC(=O)Nc2ccccc2F)cc1 | 19.1%
57 | CN(C)CC1CCC/C(=C\c2ccccc2)C1=O (stereo not given) | 41.8%
58 | O=C1CSC(c2cccc(O)c2)N1c1nncs1 (stereo not given) | 12.9%
59 | CC(C)C(C)(C)C(N)=O | -0.95%
60 | NC(N)=NOCC(=O)O | -14.7%

Row | SMILES | growth inhibition
61 | OCC(O)COc1cccc2cccnc12 (stereo not given) | -15%
62 | O=C(O)c1ccccc1NC(=O)C1CCCCC1 | 6.8%
63 | CSC1=C(C#N)C(=O)N(c2ccc(C)cc2)C(=O)C1C#N (stereo not given) | 12.2%
64 | CNC1C(O)C(OC2C(N)CC(N)C(OC3OC(CN)C(O)C(O)C3O)C2O)OCC1(C)O (stereo not given) | -17.1%
65 | CCC1c2c(cc(=O)[nH]c2O)C(=O)N1Cc1ccccc1 (stereo not given) | 6.4%
66 | CCCCNS(=O)(=O)c1n[nH]c(=O)[nH]c1=O | -10.1%
67 | CC(C)CCNCCC(C)C | 25.1%
68 | N#C/C(=C\c1ccccc1)c1cccc(Br)c1 | -6.1%
69 | COc1ccc(S(=O)Cc2cc(OC)c(OC)c(OC)c2)cc1 (stereo not given) | -19.9%
70 | C/C(CC(=O)Nc1ccc(Cl)c(Cl)c1)=N/NC(=O)C[N+](C)(C)C | -14.7%
71 | O=C(O)c1cc(Cl)ccc1-c1ccc(Cl)cc1C(=O)Nc1ccc2c(c1)Cc1ccccc1-2 | 89.7% (active)
72 | Cc1ccc(S(=O)(=O)C/C(=N\Nc2ccc([N+](=O)[O-])cc2[N+](=O)[O-])c2ccccc2)cc1 | -9.45%
73 | CC(=O)OC[C@@H](COC(=O)/C=C/c1ccc(O)cc1)OC1OC(CO)C(O)C(O)C1O (stereo not given in full) | -37.2%
74 | COc1ccc(C(=O)c2ccc(OC)cc2)cc1 | -27.1%
75 | CCN(CC)CCN1C(=O)C2C3C=CC(C3)C2C1=O (stereo not given) | -15.4%
76 | C/C=C(/C)C(C#N)(CCC)C(=O)OCC (stereo not given) | -12.4%
77 | CCN(CC)C(=O)c1cccc(C(=O)N(CC)CC)n1 | 3.6%
78 | CCN(CC)Cc1cc(NC(C)=O)ccc1O | -13.7%
79 | NC(N)=N/N=C(\c1ccc(Cl)cc1)C1CC1 | -5.05%
80 | CC(=O)N(C(C)=O)c1cc2c3c(c1)CCCN3CCC2 | -40.8%

Reference: PubChem BioAssay (NCI)
